Assay results as given in the supplement of paper PMC10338343.
± gives the standard deviation.

These sequences were tested on MILI (PIWIL2) piRISC loaded with L1MC piRNA (26 nt) (assay: pre-steady-state target cleavage rate (min^-1); guide: L1MC piRNA 5'p-UAACUAAAUACUAUGCAAGCUGUAGG; MIWI and MILI are mouse PIWI proteins and EfPiwi is from a freshwater sponge; tags in brackets are library labels; higher = faster piRNA-guided slicing of the target). Conditions: auxiliary factor: 500 nM mouse GTSF1.
Experimental: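 Cleave-'n-Seq: a library of target RNAs (target site embedded in constant flanks, ACAGCATTCCGCGTTAGTGATATCCG... 5' flank; DNA-blocked outside the site) at 0.1 nM was incubated with 1 nM active mouse MILI or MIWI piRISC (synthetic 5'-monophosphorylated piRNA guide) with or without 500 nM mouse GTSF1 at 33 °C for 1 min to 16 h. Uncleaved targets were sequenced and normalised to non-target controls, and the pooled three trials were fitted to a burst-and-steady-state model to give the pre-steady-state cleavage rate (min^-1; k3 is constrained to at most 1e-4). Sequence is the target site only; target names encode pairing extent (gX:gY) and contiguous / 1-mismatch / 2-mismatch / bulge geometry. Fits with R² ≤ 0 are excluded.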

Row | Sequence | pre-steady-state target cleavage rate
1 | UCCUGGAAGAGCUUGCAUAGUAUUUAGUUA | 0.223 ± 0.014
2 | UCCUGGAUGAGCUUGCAUGUAUUUAGUUA | 0.0097 ± 0.004
3 | UCCUGGAUGUCGAUGCAGAGUAUUUAGUUA | 0.00473 ± 0.0028
4 | UCCUGGAUGUCGUUGCCUAGUAUUUAGUUA | 0.0556 ± 0.0094
5 | UCCUGGAUGUGGUUGCAAAGUAUUUAGUUA | 0.0262 ± 0.0077
6 | UCCUGGAUGUCCUAGCAUAGUAUUUAGUUA | 0.0817 ± 0.015
7 | UCCUGGAUGUCCUUGCAUAGUAUUAUCAAA [g7:g19:cont:t1A] | 0.0222 ± 0.0094
8 | UCCUGGAUCUGCUUGCAUAGUAUAUAGUUA | 0.191 ± 0.019
9 | UCCUGGAUGUCCUUGCAUAGUAUAUACUUA | 0.00862 ± 0.0049
10 | UCCUGGAUCAGCUUGCAAUGUAUUUAGUUA | 0.0475 ± 0.011
11 | UCCUCCUACAGCUUGCAUAGUAUAUAGAAA | 0.105 ± 0.028
12 | UCCUGCAACAGCAUGCAUAGUAUUUAGUUA | 0.329 ± 0.023
13 | UCCUGGAUGAGCUUGCAUAGUAUUUACUUA | 0.0753 ± 0.019
14 | UCCUGGAUCAGCUUGCUAAGUAUUUACAAA | 0.0261 ± 0.0085
15 | UCCUGGAUCAGCUUGCAUAGUAAUUAGUAA | 0.0974 ± 0.021
16 | UCCUGGAUGUGCUGCAUAGUAUUUAGUUA | 0.0672 ± 0.009
17 | UCCUGGAUGAGGUAGCAUAGUAUUUAGUUA | 0.0611 ± 0.0091
18 | UCCUGGAUCUGCAUGCAUAGUAUUUAGUUA | 0.209 ± 0.015
19 | UCCUCCUUCACCUUGCAUAGUAUUUAGUUA | 0.212 ± 0.028
20 | UCCUCCUUCAGCUUGCAUAGUAUUUAGUUA | 0.297 ± 0.019
21 | UCCUGGUACUGGUUGCAUAGUAUUUAGUUA | 0.162 ± 0.042
22 | UCCUGGUACAGGUUGCUUAGUAUUUAGUUA | 0.328 ± 0.022
23 | UCCUGGAUCAGCUUGCAUAGAUAUUAGUUA | 0.00566 ± 0.0036

Same assay, conditions: auxiliary factor: none (no GTSF1)

Row | Sequence | pre-steady-state target cleavage rate
24 | UCCUGGAAGAGCUUGCAUAGUAUUUAGUUA | 0.0115 ± 0.0029
25 | UCCUGGAUGUCGUUGCCUAGUAUUUAGUUA | 0.00949 ± 0.0028
26 | UCCUGGAUGUGGUUGCAAAGUAUUUAGUUA | 0.00983 ± 0.0026
27 | UCCUGGAUGUCCUAGCAUAGUAUUUAGUUA | 0.00379 ± 0.002
28 | UCCUGGAUCUGCUUGCAUAGUAUAUAGUUA | 0.00587 ± 0.0024
29 | UCCUGGAUCAGCUUGCAAUGUAUUUAGUUA | 0.00413 ± 0.0025
30 | UCCUGCAACAGCAUGCAUAGUAUUUAGUUA | 0.00926 ± 0.0035
31 | UCCUGGAUCAGCUUGCAUAGUAAUUAGUAA | 0.00485 ± 0.0021
32 | UCCUGGAUGUGCUGCAUAGUAUUUAGUUA | 0.00895 ± 0.0024
33 | UCCUGGAUGAGGUAGCAUAGUAUUUAGUUA | 0.00664 ± 0.0022
34 | UCCUGGAUCUGCAUGCAUAGUAUUUAGUUA | 0.00837 ± 0.0023
35 | UCCUCCUUCACCUUGCAUAGUAUUUAGUUA | 0.00635 ± 0.0025
36 | UCCUCCUUCAGCUUGCAUAGUAUUUAGUUA | 0.0116 ± 0.0026
37 | UCCUGGAUGUCGAACGCUAGUAUUUAGUUA | < 0.0001
38 | UCCUGGUACUGGUUGCAUAGUAUUUAGUUA | 0.0125 ± 0.0045
39 | UCCUGGUACAGGUUGCUUAGUAUUUAGUUA | 0.0176 ± 0.0042
